This note sets out measurements from PubChem BioAssay.

Activity calls are given as the source filed them.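 How the source made its calls: active means normalized viability below 100% at a tested concentration; inactive means the rest.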

The nature of one assay: ovarian cancer cell viability with rucaparib, profiling panel, oncology-focused library, rucaparib conditional (AID 1508598). To be noted: patient-derived ovarian cancer cells, CellTiter-Glo viability, 144 h; at 1.25 µM; OCI-P5x cells; with rucaparib 20 µM; stronger effect = lower value; 100% = cells with rucaparib alone.
By viability is commonly meant a read-out of living cells in per cent, often relative to untreated cells. As to `C/C(=C\c1csc(C)n1)[C@H]1C[C@@H]2O[C@]2(C)CCC[C@H](C)[C@H](O)[C@@H](C)C(=O)C(C)(C)[C@H](O)CC(=O)O1`, the viability was 39.6% (active).
As to `C/C(=C\c1csc(C)n1)[C@H]1C[C@@H]2O[C@@H]2CCC[C@H](C)[C@H](O)[C@@H](C)C(=O)C(C)(C)[C@H](O)CC(=O)O1`, the viability was 46.3% (active).
Consider `CC(C)[C@@]12O[C@@H]1[C@@H]1O[C@]13[C@]1(O[C@@H]1C[C@@H]1C4=C(CC[C@@]13C)C(=O)OC4)[C@@H]2O`, for which the viability is 9.34% (active).

Staying with this assay, now noted: patient-derived ovarian cancer cells, CellTiter-Glo viability, 144 h; at 1.25 µM; OCI-P5x cells; without rucaparib; stronger effect = lower value.
For the compound `C/C(=C\c1csc(C)n1)[C@H]1C[C@@H]2O[C@]2(C)CCC[C@H](C)[C@H](O)[C@@H](C)C(=O)C(C)(C)[C@H](O)CC(=O)O1`, the viability was 16.1% (active).
In the case of `C/C(=C\c1csc(C)n1)[C@H]1C[C@@H]2O[C@@H]2CCC[C@H](C)[C@H](O)[C@@H](C)C(=O)C(C)(C)[C@H](O)CC(=O)O1`, the viability is 14.6% (active).
The same measure, in the same setting: for `CC(C)[C@@]12O[C@@H]1[C@@H]1O[C@]13[C@]1(O[C@@H]1C[C@@H]1C4=C(CC[C@@]13C)C(=O)OC4)[C@@H]2O` the value was 8.5% (active).

Staying with this assay, now noted: patient-derived ovarian cancer cells, CellTiter-Glo viability, 144 h; at 5 µM; OCI-C5x cells; with rucaparib 10 µM; stronger effect = lower value; 100% = cells with rucaparib alone.
Take `C/C(=C\c1csc(C)n1)[C@H]1C[C@@H]2O[C@]2(C)CCC[C@H](C)[C@H](O)[C@@H](C)C(=O)C(C)(C)[C@H](O)CC(=O)O1`: the viability was 45.4% (active).
Consider `C/C(=C\c1csc(C)n1)[C@H]1C[C@@H]2O[C@@H]2CCC[C@H](C)[C@H](O)[C@@H](C)C(=O)C(C)(C)[C@H](O)CC(=O)O1`, for which the viability is 52.3% (active).
Regarding `CC(C)[C@@]12O[C@@H]1[C@@H]1O[C@]13[C@]1(O[C@@H]1C[C@@H]1C4=C(CC[C@@]13C)C(=O)OC4)[C@@H]2O`, the viability is 9.2% (active).

Still in this assay, the particulars now being: patient-derived ovarian cancer cells, CellTiter-Glo viability, 144 h; at 5 µM; OCI-C5x cells; without rucaparib; stronger effect = lower value.
As for `C/C(=C\c1csc(C)n1)[C@H]1C[C@@H]2O[C@]2(C)CCC[C@H](C)[C@H](O)[C@@H](C)C(=O)C(C)(C)[C@H](O)CC(=O)O1`, the viability is 40.3% (active).
Still for that read-out and setting: for `C/C(=C\c1csc(C)n1)[C@H]1C[C@@H]2O[C@@H]2CCC[C@H](C)[C@H](O)[C@@H](C)C(=O)C(C)(C)[C@H](O)CC(=O)O1` the value was 41.6% (active); for `CC(C)[C@@]12O[C@@H]1[C@@H]1O[C@]13[C@]1(O[C@@H]1C[C@@H]1C4=C(CC[C@@]13C)C(=O)OC4)[C@@H]2O`, 8.72% (active).

The same assay, now with this note: patient-derived ovarian cancer cells, CellTiter-Glo viability, 144 h; at 5 µM; OCI-P5x cells; with rucaparib 20 µM; stronger effect = lower value; 100% = cells with rucaparib alone.
Consider `C/C(=C\c1csc(C)n1)[C@H]1C[C@@H]2O[C@]2(C)CCC[C@H](C)[C@H](O)[C@@H](C)C(=O)C(C)(C)[C@H](O)CC(=O)O1`, for which the viability was 43.9% (active).
With `C/C(=C\c1csc(C)n1)[C@H]1C[C@@H]2O[C@@H]2CCC[C@H](C)[C@H](O)[C@@H](C)C(=O)C(C)(C)[C@H](O)CC(=O)O1`, the viability is 43.6% (active).
As to `CC(C)[C@@]12O[C@@H]1[C@@H]1O[C@]13[C@]1(O[C@@H]1C[C@@H]1C4=C(CC[C@@]13C)C(=O)OC4)[C@@H]2O`, the viability was 10.3% (active).

The assay is the same for the next values; noted with them: patient-derived ovarian cancer cells, CellTiter-Glo viability, 144 h; at 5 µM; OCI-P5x cells; without rucaparib; stronger effect = lower value.
With `C/C(=C\c1csc(C)n1)[C@H]1C[C@@H]2O[C@]2(C)CCC[C@H](C)[C@H](O)[C@@H](C)C(=O)C(C)(C)[C@H](O)CC(=O)O1`, the viability is 15.4% (active).
Turning to `C/C(=C\c1csc(C)n1)[C@H]1C[C@@H]2O[C@@H]2CCC[C@H](C)[C@H](O)[C@@H](C)C(=O)C(C)(C)[C@H](O)CC(=O)O1`, the viability is 17.3% (active).
On to `CC(C)[C@@]12O[C@@H]1[C@@H]1O[C@]13[C@]1(O[C@@H]1C[C@@H]1C4=C(CC[C@@]13C)C(=O)OC4)[C@@H]2O`, for which the viability was 6.87% (active).
